Hits are enriched below; roughly 8% of the tested compounds scored in any of these assays.
MCF10A rereplic – induces DNA re-replication in MCF 10a normal breast cells. Potency, µM (series often up to 46.1 µM), for the others: at the highest dose activity, positive = re-replication, usual class: activators. MCF 10A DNA re-replication, Hoechst nuclear intensity, 48 h. actives 2.9% (n = 350,000); note: % of control where 0% means no effect; nearly all actives have a fitted effect of over 50% in size
HT1080 IDH1KD tx – HT-1080 IDH1 knockdown cell toxicity (counter line). actives 2% (n = 360,000). Potency, µM (series often up to 46.1 µM), without a hit: at the highest dose activity, negative = toxicity, usual class: cytotoxic. HT-1080 IDH1 knockdown viability, ATP luminescence, 48 h. AID 686971;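 note: 0% = DMSO wells and -100% = cell-free medium wells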
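Viability of IDH1-knockdown HT-1080 fibrosarcoma cells was assessed by CellTiter-Glo after 48 h at 37 °C with titrated compound; concentration-effect curves were classified by fit quality and response size.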
KB-3-1 tox – KB-3-1 parental cell cytotoxicity; KB-3-1 viability, CellTiter-Glo ATP luminescence, 72 h; actives 1.4% (n = 400,000); Potency, µM (doses to about 46.1 µM), hits mostly cytotoxic; note: % is set by controls: 0 for no effect and ±100 for the full control effect; nearly all actives have a fitted effect of over 60% in size
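Cytotoxicity measured as CellTiter-Glo luminescence after 72 h at 37 C. Compound titrations were pinned onto drug-naive KB-3-1 parental adenocarcinoma cells grown in DMEM with 10% FBS, and normalized data fitted to concentration-response curves.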
HT1080NT lethal – kills 2HG-producing HT-1080-NT fibrosarcoma cells | HT-1080-NT fibrosarcoma viability, CellTiter-Glo ATP luminescence, 48 h | Potency, µM (top dose mostly 46.1 µM), without a hit: at the top dose activity, negative = less viability, actives largely listed as cytotoxic | actives 1.6% (n = 360,000);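 note: NT is the 2HG producing partner of a matched IDH1 knockdown line; 0% = DMSO-treated cells and -100% = media-only wells without cells; nearly all actives have a fitted effect of over 55% in size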
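Toxicity toward the 2HG-producing NT line was scored as %Activity, normalised to DMSO and no-cell wells, from CellTiter-Glo luminescence after 48 hours' treatment.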
SW480 rereplic – induces DNA re-replication in SW480 colon adenocarcinoma cells; AID 624297; SW480 DNA re-replication, Hoechst DNA content imaging, 48 h; Potency, µM (series often up to 46.1 µM), for the others: top-dose re-replication activation, hits mostly activators; actives 1.8% (n = 340,000); note: % of control where 0% means no effect; nearly all actives have a fitted effect of over 55% in size
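Per well, 250 cells were exposed to pinned compound for 48 hr. Nuclear DNA was visualised with Hoechst (40 min, 37 C) and total object intensity recorded by fluorescence scanning.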
KB-V1 cytotox – KB-V1 MDR subline cytotoxicity; KB-V1 MDR cells viability, CellTiter-Glo, 72 h; Potency, µM (series often up to 46.1 µM), hits mostly cytotoxic; actives 3.4% (n = 400,000); AID 1347076; note: % is set by controls: 0 for no effect and ±100 for the full control effect; nearly all actives have a fitted effect of over 60% in size
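Cytotoxicity toward P-gp-expressing KB-V1 cells was determined as loss of CellTiter-Glo luminescence after 72 h at 37 degrees C. Compounds were tested in quantitative HTS format across a concentration range, with curves fitted to normalized data.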
Active calls of the source: *; i = inactive; ? = inconclusive; nt = no result given. Calls come from the whole dose curve; as a rule, active = well fitted curve in the direction sought with a large enough effect; inconclusive = small, poorly fitted or top-dose-only effect, or another doubt; inactive = no such curve, though single readings can be large; an effect the other way counts as inactive or inconclusive. Potency is the fitted concentration of half-maximal effect.

SMILES | MCF10A rereplic | HT1080 IDH1KD tx | KB-3-1 tox | HT1080NT lethal | SW480 rereplic | KB-V1 cytotox
O=C(c1cccn1-c1nnc(N2CCCC2)s1)N1CCN(c2ccc(Cl)cc2)CC1 | nt | nt | i | nt | nt | i
Cc1[nH][nH]c(=O)c1N=Nc1ccc(F)cc1 | -6% | 10% | i | 6% | -13% | i
Oc1cccc(Nc2nc(O)c(/C=C3\C=Nc4ccccc43)s2)c1 | ? | ? | i | ? | ? | i
S=C(Nc1ccc(Cl)cc1)NC1CC2CCCC(C1)N2C1CCCC1 (centres undefined) | ? | ? | i | ? | 23µM* | i
CCCNC1=C(N(C(C)=O)c2cccc(F)c2)C(=O)c2ccccc2C1=O | 0.73µM* | 4.6µM* | 1.3µM* | 8.2µM* | 5.8µM* | ?
CCOc1ccc(C2=NC(c3ccncc3)=Nc3ccc(C)cc3N2)cc1OCC | nt | nt | i | nt | nt | i
CCNC(=O)C1CCN(Cc2cc3ccccc3n2Cc2ccc(C)cc2)CC1 | nt | nt | i | nt | nt | i
Cc1ccc(Cn2c(C)c(CNCCCc3ccccc3)c(C(=O)O)c2C)cc1 | nt | nt | i | nt | nt | i
COc1cc(/C=C/C(=O)c2ccc([N+](=O)[O-])o2)ccc1O | ? | ? | i | 18µM* | 0.058µM* | i
CCOC(=O)N1CCN(/C=C(\C#N)c2nc3ccccc3s2)CC1 | ? | -3% | i | -19% | 1% | 23µM*
CCOC(=O)[C@]12CCCC=C1N(Cc1cccc3ccccc13)C(=O)[C@H](CC(=O)NCc1ccc(OC)c(OC)c1)C2 | nt | ? | ? | ? | nt | 6.5µM*
CCOC(=O)c1c(-c2ccc(C)cc2C)csc1NC(=O)c1ccccc1Cl | nt | nt | i | nt | nt | ?
COc1cc([N+](=O)[O-])cc(/C=N/NC(=O)c2cc(C)nc3ccccc23)c1O | ? | 13µM* | ? | ? | ? | i
COc1ccccc1NC(C)C(=O)c1c[nH]c2ccccc12 (centres undefined) | nt | nt | i | nt | nt | i
COc1cccc(NC(=O)c2nc(S(C)(=O)=O)ncc2Cl)c1 | 5.8µM* | 8.2µM* | i | 5.2µM* | 2.3µM* | i
CCOC(=O)c1sc(NC(=O)Nc2ccccc2Cl)cc1C | ? | -6% | ? | -11% | 0% | 21µM*
COc1ccc(O)c(C(=O)c2cc(SCC(=O)O)c3nc4sc5c(c4c(=O)n3c2)CCCC5)c1 | 0% | -3% | i | -17% | 6% | i
Cc1cc(-c2ccccc2)nc(N/N=C/c2ccc(O)cc2)n1 | ? | ? | 21µM* | ? | -436% | ?
O=C(CCC1CCCCC1)Nc1ccccc1-c1ccccc1 | 29% | 2% | i | 3% | -2% | ?
CCOC(=O)c1ccc(NC(=O)CC2Nc3cc(C)c(C)cc3NC2=O)cc1 (centres undefined) | nt | nt | i | nt | nt | i
O=C(CN1C(=O)C2(SCC(=O)N2c2cccc(F)c2)c2ccccc21)NCCc1ccccc1 (centres undefined) | nt | nt | i | nt | nt | i
COC(=O)[C@@]12C[C@@H](CC(=O)NCc3cccs3)C(=O)N(Cc3cccc4ccccc34)C1=CCC(C)(C)C2 | nt | ? | ? | ? | nt | 16µM*
CNC(=S)N1N=C(c2cccs2)CC1c1ccc(OC)cc1 (centres undefined) | ? | -17% | i | -15% | -3% | i
Cc1ccccc1-c1nnc(NC(=O)Nc2ccc3ccccc3c2)s1 | nt | nt | ? | nt | nt | i
COC(=O)C(NC(=O)CCc1c(C)nc2c(-c3ccccc3)c(C)nn2c1C)C(C)C (centres undefined) | nt | nt | i | nt | nt | i
SMILES | MCF10A rereplic | HT1080 IDH1KD tx | KB-3-1 tox | HT1080NT lethal | SW480 rereplic | KB-V1 cytotox
COc1ccc(C(=O)c2oc3ccccc3c2NC(=O)c2cc(=O)c3ccc(C)cc3o2)cc1Cl | nt | nt | i | nt | nt | i
Cc1ccc(S(=O)(=O)N2CCN(c3nc(-c4ccc(C)s4)nc4ccccc34)CC2)cc1 | nt | 16% | nt | 1% | nt | nt
Cc1cc(C(=O)NCCN2CCN(c3cccc(Cl)c3)CC2)n(-c2ccccc2)n1 | 26µM* | 16µM* | 15µM* | 8.2µM* | 8.2µM* | i
Cc1nc(-c2ccc(S(=O)(=O)N3CCN(c4cccc(Cl)c4)CC3)cc2)co1 | nt | nt | i | nt | nt | i
CC(Oc1ccccc1)C(=O)OCc1cc(=O)n2nc(C(C)C)sc2n1 (centres undefined) | nt | nt | i | nt | nt | ?
NC(c1csc(Nc2cc(NCc3ccco3)ncn2)n1)c1ccccc1Cl (centres undefined) | nt | -14% | i | ? | nt | i
Cc1ccc(SCc2nc(-c3ccc(C(=O)NCc4ccccc4Cl)cc3)oc2C)cc1 | nt | nt | i | nt | nt | ?
Cc1ccccc1/C=C\c1nc2ccccc2c(=O)[nH]1 | ? | 16µM* | ? | 16µM* | ? | ?
Cc1cc2[nH]c(=O)c(=O)[nH]c2cc1S(=O)(=O)Nc1cccc(C(F)(F)F)c1 | nt | nt | i | nt | nt | i
CCOc1ccccc1C(=O)Nc1ccsc1C(=O)OC | 7.3µM* | ? | 5.8µM* | ? | 5.8µM* | 7.3µM*
CC(=O)c1ccc(NC(=O)Nc2nnc(-c3ccncc3)s2)cc1 | nt | nt | i | nt | nt | i
CCc1ccc(/C=C/c2c([N+](=O)[O-])c(=O)n(C)c(=O)n2C)cc1 | 13µM* | ? | i | ? | ? | i
Cc1cc2c(cc3c(SCc4ccccc4Cl)nnc(C)n32)o1 | nt | nt | i | nt | nt | i
CCOc1ccc(S(=O)(=O)N2CCCCC2)c2ccccc12 | ? | 21µM* | i | -11% | -15% | i
Cc1ccc(NC(=O)C(=O)c2cc(C)n(-c3ccc(F)cc3)c2C)cc1C | nt | nt | i | nt | nt | i
CCOC(=O)c1c(S(=O)(=O)N2CCCC(C(=O)N3CCN(c4cc(C)ccc4C)CC3)C2)c(C)n(C)c1C (centres undefined) | nt | nt | i | nt | nt | ?
COc1cc(/C=C2\SC(N)=NC2=O)cc(Cl)c1O | 0% | -12% | i | -2% | -3% | i
O=C(/C=C/c1ccc2c(c1)OCO2)Nc1cccnc1 | ? | ? | 8.2µM* | ? | 2% | i
COC(=O)Cc1c(C)c2ccc3c(c2oc1=O)CN(Cc1ccccc1Cl)CO3 | nt | nt | i | nt | nt | i
CC(C)N(CCNCC(O)COc1ccc(C(C)(C)c2ccccc2)cc1)C(C)C (centres undefined) | ? | ? | i | 29µM* | ? | i
O=c1cc(-c2ccccc2)oc2ccc3ccccc3c12 | nt | -2% | i | -16% | nt | 21µM*
COc1ccc(C#Cc2c(-c3ccsc3)oc3ccc(N4CCOCC4)cc23)cc1 | 16µM* | 5% | i | -1% | 5% | i
O=S(=O)(Nc1nc2ccccc2nc1N1CCc2ccccc2C1)c1ccc(Cl)cc1 | 6% | -16% | 15µM* | -3% | ? | 15µM*

Screening data as filed in PubChem BioAssay.
